The record followed here is ChEMBL document CHEMBL4513149, “CO-ADD screening of MMV (CH) - MMV compounds” (2021).

Potency and affinity values are given separately.

In the experiment the test system is Cryptococcus neoformans. The note with it: Concentration 20 uM; ASSAY_TEST Inhibition of Fungal Growth; detection method Resazurin; Absorption (OD600-OD570); plate type 384well; NBS; CORNING #3640. A general note: Alamar Blue is a resazurin reagent that responds to reducing activity.
The term Inhibition denotes the relative decrease from the control value, in per cent. As for `COc1cc2ncnc(NC3CCN(Cc4ccccc4)CC3)c2cc1OC`, the Inhibition amounted to 4.42%.
Regarding `CC(C)(C)OC(=O)N1CCN(c2cc(-c3ccc(Oc4ccccc4)cc3)n[nH]2)CC1`, the Inhibition was -7.43%.
Turning to `CCOc1ccc2cc(-c3nn(CC4CCN(C)CC4)c4ncnc(N)c34)ccc2c1.Cl`, the Inhibition is reported as -9.79%.
Regarding `COc1cc(Br)cc2cc(C(=O)Nc3cccc(C(F)(F)F)c3)c(=O)oc12`, the Inhibition is reported as -6.76%.
Turning to `Nc1ncnc2c1c(Cc1cccc3ccccc13)nn2CC1CCNCC1`, the Inhibition is -1.33%.
To `Cl.NCCCC(N)(C(=O)O)C(F)F.O` (stereo not drawn) [EFLORNITHINE HYDROCHLORIDE] belongs -9.22%; to `Nc1ncc(Br)cc1-c1nc2cc(Cl)cnc2[nH]1`, 7.04%.
The same measure for `FC(F)(F)c1ccc(N(c2cccnc2)C2CCN(c3ccc(C(F)(F)F)cn3)CC2)cc1`: -3.19%.
The same measure for `Cc1ccc(C(=O)Nc2ccc(S(=O)(=O)O)c3cc(S(=O)(=O)O)cc(S(=O)(=O)O)c23)cc1NC(=O)c1cccc(NC(=O)Nc2cccc(C(=O)Nc3cc(C(=O)Nc4ccc(S(=O)(=O)O)c5cc(S(=O)(=O)O)cc(S(=O)(=O)O)c45)ccc3C)c2)c1` [SURAMIN]: 2.45%; for `CCN(CC)S(=O)(=O)c1ccc(Cl)c(C(=O)Nc2ccc3nc(C)sc3c2)c1`: -11.27%.
Regarding `CC1(C)Cc2c(c(N3CCOCC3)nc3snc(Br)c23)CO1`, the Inhibition was -2.44%.
The same measure for `CCc1nc2ccccc2n1CC(O)COc1cc(C)ccc1Cl` (stereo not drawn): -20.36%; for `COc1ccc(Nc2ccccc2NC(=O)c2ccc(O)nc2)cc1`: -7.76%.
